Reference: the supplement of paper PMC11732987, “Enantioselective OTUD7B fragment discovery through chemoproteomics screening and high-throughput optimisation” (Communications Chemistry, 2025)

How the values were obtained:
Assay in all cases: log2 ratio of Biotin-Ahx-Ub-VS probe labelling (fragment/DMSO); higher = less target engagement (more negative = stronger competition), active = hit call of the paper (q ≤ 0.05, log2 ratio ≤ -1)
Conditions in all cases: compound concentration: 200 uM; treatment time: 3 h
USP16 = USP16 (UniProt Q9Y5T5)
Procedure, shortened: (§1)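 Global-median-normalised Spectronaut label-free quantities were compared by unpaired t-test, and values are average log2 ratios of fragment over vehicle. Only proteins with ≥2 unique peptides were used. HEK293T lysate (495 µg per sample) was treated in triplicate with fragment at 200 µM or vehicle for 3 h and then with Biotin-Ahx-Ub-VS at 0.5 µM final for 1 h. Labelled DUBs were then NeutrAvidin-enriched, digested with LysC and trypsin, and run by diaPASEF LC-MS/MS.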

USP19 = target: T1, USP19 (UniProt O94966)
T1 sequence (whole entry): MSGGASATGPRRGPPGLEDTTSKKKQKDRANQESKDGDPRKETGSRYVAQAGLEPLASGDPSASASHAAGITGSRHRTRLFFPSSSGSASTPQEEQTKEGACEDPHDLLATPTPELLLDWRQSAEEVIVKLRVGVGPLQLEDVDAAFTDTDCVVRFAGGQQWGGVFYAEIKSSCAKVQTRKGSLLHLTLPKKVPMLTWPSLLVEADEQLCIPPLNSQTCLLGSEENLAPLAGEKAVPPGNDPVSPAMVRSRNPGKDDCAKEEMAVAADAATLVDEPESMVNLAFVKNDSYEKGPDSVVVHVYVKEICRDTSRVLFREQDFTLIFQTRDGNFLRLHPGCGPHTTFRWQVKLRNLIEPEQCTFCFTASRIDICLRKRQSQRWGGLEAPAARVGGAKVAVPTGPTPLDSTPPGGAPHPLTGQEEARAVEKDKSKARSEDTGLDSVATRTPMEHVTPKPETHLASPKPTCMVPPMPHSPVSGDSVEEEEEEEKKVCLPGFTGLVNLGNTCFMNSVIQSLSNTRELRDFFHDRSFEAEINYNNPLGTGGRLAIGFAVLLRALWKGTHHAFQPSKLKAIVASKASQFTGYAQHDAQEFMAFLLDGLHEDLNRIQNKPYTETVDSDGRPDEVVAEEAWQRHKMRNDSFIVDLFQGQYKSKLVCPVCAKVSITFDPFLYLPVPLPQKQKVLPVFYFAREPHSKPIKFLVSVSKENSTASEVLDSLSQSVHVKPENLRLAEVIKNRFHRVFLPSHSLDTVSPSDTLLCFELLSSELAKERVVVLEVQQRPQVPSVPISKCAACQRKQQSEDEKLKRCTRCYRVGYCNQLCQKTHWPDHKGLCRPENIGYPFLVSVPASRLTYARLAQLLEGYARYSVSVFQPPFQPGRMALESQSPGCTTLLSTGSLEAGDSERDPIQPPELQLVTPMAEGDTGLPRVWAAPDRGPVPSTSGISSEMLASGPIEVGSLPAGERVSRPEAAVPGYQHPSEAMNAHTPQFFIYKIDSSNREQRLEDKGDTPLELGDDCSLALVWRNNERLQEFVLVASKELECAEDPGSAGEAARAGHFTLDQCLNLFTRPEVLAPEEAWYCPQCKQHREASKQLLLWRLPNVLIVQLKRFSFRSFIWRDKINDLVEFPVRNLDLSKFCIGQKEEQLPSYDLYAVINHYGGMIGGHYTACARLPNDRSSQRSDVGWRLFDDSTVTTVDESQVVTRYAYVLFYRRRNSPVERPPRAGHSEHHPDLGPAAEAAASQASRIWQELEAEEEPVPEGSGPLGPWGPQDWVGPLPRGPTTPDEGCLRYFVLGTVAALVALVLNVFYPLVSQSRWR
Procedure, shortened: as §1

USP24 = USP24 (UniProt Q9UPU5)
Procedure, shortened: as §1

USP25 = target: T2, USP25 (UniProt Q9UHP3)
T2 sequence (whole entry): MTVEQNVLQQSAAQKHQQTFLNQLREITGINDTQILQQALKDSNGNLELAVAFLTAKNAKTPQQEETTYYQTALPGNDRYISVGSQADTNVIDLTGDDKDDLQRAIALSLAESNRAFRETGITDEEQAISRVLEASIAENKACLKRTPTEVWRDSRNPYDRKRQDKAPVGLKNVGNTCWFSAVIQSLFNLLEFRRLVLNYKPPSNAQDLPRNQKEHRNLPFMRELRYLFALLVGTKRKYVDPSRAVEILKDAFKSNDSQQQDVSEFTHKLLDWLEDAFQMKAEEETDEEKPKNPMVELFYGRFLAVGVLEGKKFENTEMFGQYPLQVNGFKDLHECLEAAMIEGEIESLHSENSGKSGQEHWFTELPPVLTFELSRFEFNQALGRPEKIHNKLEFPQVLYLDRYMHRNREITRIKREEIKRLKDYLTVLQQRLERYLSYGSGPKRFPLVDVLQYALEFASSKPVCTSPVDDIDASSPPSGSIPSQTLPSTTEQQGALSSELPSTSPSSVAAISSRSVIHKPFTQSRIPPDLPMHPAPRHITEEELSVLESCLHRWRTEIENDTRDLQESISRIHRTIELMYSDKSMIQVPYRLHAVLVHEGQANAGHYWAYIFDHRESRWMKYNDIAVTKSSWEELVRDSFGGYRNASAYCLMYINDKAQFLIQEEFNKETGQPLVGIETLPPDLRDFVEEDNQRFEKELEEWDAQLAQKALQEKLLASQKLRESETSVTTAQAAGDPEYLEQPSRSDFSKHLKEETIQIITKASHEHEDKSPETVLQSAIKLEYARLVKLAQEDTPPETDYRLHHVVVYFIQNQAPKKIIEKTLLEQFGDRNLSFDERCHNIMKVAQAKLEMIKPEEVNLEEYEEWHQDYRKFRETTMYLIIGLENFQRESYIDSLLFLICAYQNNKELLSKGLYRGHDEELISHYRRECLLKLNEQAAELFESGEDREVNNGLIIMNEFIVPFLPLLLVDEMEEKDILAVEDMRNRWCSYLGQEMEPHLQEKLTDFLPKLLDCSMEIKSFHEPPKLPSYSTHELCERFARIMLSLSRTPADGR
Procedure, shortened: as §1

USP28 = target: T3, USP28 (UniProt Q96RU2)
T3 sequence (whole entry): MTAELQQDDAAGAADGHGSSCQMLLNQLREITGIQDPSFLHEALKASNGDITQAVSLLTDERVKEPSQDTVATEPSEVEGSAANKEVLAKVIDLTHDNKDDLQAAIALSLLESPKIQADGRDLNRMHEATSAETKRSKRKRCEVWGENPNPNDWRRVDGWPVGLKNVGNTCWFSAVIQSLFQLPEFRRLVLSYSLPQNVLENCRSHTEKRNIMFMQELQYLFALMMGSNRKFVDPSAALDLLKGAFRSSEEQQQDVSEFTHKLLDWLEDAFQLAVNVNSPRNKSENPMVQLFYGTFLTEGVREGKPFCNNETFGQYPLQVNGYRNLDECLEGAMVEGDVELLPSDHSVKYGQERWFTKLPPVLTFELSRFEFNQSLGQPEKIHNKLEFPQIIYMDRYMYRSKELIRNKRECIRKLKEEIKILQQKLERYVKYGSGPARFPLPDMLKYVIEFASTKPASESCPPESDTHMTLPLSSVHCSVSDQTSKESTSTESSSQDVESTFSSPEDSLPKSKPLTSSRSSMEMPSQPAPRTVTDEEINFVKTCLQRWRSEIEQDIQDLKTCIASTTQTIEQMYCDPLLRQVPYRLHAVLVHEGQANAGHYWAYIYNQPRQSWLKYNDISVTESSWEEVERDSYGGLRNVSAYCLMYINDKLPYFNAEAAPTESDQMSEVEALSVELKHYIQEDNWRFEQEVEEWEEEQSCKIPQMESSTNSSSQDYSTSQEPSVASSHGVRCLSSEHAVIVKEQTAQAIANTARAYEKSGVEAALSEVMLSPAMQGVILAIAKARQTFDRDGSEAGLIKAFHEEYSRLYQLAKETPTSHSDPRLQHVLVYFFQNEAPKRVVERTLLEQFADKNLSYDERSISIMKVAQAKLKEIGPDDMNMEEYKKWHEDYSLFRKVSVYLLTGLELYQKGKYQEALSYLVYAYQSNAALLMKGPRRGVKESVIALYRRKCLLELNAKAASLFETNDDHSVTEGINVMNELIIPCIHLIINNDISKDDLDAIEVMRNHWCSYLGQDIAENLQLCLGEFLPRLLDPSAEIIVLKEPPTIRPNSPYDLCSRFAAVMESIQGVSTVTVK
Procedure, shortened: as §1

Measured: log2 ratio of Biotin-Ahx-Ub-VS probe labelling

Sequence of USP24 (Q9UPU5 whole entry): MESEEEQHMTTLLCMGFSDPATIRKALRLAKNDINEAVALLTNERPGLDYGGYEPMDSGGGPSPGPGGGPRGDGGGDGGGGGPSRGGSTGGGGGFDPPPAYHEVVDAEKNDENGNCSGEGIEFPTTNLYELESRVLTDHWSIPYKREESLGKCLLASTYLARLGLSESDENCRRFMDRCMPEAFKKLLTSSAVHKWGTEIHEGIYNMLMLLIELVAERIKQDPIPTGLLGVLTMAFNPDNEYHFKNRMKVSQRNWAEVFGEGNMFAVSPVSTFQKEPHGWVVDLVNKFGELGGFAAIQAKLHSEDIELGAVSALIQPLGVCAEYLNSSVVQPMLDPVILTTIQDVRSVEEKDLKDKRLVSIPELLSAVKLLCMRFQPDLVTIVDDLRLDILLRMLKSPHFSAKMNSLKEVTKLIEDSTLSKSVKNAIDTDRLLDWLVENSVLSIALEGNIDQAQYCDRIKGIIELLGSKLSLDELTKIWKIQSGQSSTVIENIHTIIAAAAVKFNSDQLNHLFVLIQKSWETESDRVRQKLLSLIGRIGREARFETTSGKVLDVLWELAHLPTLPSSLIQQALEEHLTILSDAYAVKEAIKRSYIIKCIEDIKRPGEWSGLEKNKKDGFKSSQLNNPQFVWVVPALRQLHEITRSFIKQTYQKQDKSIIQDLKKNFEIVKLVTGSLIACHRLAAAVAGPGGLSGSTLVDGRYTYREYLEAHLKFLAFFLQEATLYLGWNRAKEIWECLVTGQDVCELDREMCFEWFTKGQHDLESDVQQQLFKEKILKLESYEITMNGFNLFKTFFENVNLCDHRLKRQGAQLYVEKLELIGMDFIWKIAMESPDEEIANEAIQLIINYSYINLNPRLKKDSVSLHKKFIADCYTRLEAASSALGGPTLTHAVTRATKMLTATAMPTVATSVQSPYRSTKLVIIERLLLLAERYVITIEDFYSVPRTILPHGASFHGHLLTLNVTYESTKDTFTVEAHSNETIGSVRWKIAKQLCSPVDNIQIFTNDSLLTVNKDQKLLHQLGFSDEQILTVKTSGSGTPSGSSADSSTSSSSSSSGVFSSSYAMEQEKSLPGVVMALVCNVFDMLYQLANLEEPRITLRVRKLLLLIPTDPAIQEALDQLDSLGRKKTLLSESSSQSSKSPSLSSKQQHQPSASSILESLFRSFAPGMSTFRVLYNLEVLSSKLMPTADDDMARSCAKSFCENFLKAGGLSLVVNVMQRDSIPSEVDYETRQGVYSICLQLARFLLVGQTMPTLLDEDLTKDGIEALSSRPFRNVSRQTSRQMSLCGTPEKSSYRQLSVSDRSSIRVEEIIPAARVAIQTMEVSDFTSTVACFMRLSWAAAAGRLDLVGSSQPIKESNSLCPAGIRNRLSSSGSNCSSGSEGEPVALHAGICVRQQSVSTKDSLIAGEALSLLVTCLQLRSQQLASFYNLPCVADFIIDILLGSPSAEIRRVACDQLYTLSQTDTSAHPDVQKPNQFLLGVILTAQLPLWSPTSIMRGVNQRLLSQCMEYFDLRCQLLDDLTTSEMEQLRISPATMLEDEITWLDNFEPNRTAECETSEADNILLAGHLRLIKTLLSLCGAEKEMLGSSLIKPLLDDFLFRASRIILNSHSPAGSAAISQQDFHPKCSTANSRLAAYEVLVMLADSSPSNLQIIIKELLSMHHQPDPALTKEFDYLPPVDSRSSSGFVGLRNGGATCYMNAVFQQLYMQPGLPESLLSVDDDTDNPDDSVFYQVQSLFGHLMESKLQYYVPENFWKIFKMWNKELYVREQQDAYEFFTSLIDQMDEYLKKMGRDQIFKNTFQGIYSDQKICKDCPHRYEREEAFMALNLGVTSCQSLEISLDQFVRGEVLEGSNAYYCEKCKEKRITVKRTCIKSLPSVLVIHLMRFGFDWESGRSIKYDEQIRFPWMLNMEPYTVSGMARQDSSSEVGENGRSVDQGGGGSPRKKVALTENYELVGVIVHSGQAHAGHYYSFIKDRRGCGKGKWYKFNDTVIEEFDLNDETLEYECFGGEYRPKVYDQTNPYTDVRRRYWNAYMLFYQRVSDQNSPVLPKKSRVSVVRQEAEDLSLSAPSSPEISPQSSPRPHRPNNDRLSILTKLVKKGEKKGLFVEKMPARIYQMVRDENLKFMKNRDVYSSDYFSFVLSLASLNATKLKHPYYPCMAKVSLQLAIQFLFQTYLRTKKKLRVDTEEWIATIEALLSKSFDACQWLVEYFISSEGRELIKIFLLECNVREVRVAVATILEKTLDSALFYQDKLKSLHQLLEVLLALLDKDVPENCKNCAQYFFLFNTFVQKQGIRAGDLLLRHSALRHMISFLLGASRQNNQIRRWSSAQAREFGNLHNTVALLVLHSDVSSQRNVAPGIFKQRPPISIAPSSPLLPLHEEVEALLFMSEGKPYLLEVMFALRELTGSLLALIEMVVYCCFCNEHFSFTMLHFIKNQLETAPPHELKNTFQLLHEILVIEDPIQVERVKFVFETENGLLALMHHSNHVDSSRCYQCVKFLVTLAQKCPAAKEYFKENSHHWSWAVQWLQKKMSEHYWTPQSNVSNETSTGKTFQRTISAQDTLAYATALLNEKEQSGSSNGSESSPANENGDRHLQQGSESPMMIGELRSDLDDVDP
Sequence of USP16 (Q9Y5T5 whole entry, looked up, the tested form may be a part): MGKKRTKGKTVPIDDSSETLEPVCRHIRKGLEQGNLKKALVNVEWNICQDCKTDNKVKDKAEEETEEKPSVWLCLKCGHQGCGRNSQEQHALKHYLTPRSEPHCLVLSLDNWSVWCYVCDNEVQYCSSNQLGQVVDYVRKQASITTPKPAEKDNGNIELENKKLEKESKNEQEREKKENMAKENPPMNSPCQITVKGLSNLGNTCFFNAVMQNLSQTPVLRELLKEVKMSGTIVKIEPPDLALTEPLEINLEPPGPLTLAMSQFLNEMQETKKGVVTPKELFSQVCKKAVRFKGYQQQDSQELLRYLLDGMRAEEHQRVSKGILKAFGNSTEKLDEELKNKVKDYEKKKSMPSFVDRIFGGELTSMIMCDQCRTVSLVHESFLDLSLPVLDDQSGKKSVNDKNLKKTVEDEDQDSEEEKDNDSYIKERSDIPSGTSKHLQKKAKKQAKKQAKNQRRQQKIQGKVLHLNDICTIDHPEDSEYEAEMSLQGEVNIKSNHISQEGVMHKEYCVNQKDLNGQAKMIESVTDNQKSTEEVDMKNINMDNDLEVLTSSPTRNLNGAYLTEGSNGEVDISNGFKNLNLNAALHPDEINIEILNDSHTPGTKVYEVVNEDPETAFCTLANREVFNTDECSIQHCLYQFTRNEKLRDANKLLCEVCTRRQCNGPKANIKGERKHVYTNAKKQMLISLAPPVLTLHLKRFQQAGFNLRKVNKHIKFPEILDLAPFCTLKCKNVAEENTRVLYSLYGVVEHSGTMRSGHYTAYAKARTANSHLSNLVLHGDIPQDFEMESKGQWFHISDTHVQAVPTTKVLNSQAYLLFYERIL

Cc1n[nH]c(=O)c2c(NC(=O)CCl)oc(C)c12
inactive: USP16 -0.0991 | USP19 -0.168 | USP24 -0.0362 | USP25 0.114 | USP28 -0.11
